NIH3T3 tox – cytotoxic compounds in NIH 3T3 cells. 94,000 tested, 4.3% active. AID 1345082. Potency, µM (doses to about 96.7 µM), inactives show top-dose activity change, negative = cytotoxicity, most hits filed as inhibitors. NIH 3T3 viability, CellTiter-Glo ATP luminescence, 48-72 h; note: nearly all actives have a fitted effect of over 55% in size
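ATP-dependent luminescence (CellTiter-Glo) served as the viability signal for NIH 3T3 cells treated with compound for 48 or 72 hr at 37 °C.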
Luciferase inh – blocks purified firefly luciferase enzyme activity; purified P. pyralis luciferase, luminescence, biochemical; Potency, µM (titrated, usually from 115 µM), usual class: inhibitors; AID 1347043; 76,000 tested, 2.5% active; P08659; note: nearly all actives have a fitted effect of over 65% in size
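Cell-free enzyme assay, 10nM P. pyralis luciferase, luciferin and ATP each at 10uM. Inhibition profiled over a 6-point titration, read as luminescence.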
HEK293 tox – cytotoxic compounds in HEK 293 cells; AID 1345083; 94,000 tested, 6.6% active; Potency, µM (titrated, usually from 115 µM), without a hit: top-dose activity change, negative = cytotoxicity, most hits filed as inhibitors; HEK 293 viability, ATP luminescence (CellTiter-Glo), 48-72 h; note: nearly all actives have a fitted effect of over 60% in size
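CellTiter-Glo luminescence (cellular ATP) was read after 48 or 72 hr of compound exposure at 37 degree Celsius. Cells were HEK 293 plated at 250 cells/well.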
hNpr1 antagonist – blocks ANP-stimulated signaling of human Npr1 receptor; Potency, µM (doses to about 46.3 µM), for the others: at the top dose activity change, negative = inhibition, usual class: inhibitors; P16066; HEK293 hNpr1 GloSensor cGMP, ANP-stimulated luminescence; 76,000 tested, 1.6% active; calls by dose curve; note: nearly all actives have a fitted effect of over 60% in size
Target sequence (P16066 whole entry, looked up): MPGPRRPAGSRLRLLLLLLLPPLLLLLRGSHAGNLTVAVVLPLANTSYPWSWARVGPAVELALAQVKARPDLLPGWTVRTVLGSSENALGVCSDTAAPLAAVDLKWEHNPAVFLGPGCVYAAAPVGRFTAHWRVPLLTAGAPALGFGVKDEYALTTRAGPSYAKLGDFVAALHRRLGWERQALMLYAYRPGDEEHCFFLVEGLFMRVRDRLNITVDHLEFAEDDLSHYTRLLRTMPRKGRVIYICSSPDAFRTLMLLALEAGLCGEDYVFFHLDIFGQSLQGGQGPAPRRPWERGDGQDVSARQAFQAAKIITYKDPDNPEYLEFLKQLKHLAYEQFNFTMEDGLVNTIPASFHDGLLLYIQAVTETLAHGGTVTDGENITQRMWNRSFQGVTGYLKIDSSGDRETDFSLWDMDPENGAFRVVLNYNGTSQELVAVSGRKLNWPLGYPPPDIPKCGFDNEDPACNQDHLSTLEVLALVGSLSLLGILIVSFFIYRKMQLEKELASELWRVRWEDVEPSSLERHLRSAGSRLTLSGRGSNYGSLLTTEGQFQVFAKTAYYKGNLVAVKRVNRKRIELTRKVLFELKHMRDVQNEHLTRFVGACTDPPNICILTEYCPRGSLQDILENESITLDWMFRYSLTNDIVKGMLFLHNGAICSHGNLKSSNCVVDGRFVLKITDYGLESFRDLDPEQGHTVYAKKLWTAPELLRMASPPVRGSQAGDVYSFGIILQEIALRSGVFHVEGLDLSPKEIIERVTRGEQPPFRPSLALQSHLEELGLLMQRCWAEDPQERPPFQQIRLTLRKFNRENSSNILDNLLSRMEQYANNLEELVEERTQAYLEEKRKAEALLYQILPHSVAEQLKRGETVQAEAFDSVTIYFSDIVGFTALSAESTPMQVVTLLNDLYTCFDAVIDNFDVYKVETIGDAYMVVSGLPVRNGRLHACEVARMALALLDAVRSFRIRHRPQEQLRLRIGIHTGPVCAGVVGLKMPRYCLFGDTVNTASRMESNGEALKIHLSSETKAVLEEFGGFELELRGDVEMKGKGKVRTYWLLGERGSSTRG
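HEK293 cells stably expressing human Npr1 and cGMP GloSensor pGS-40F, loaded 2 h with 2% GloSensor reagent, given compound 30 min at room temperature. Luminescence read before and 20 min after 0.1 nM hNppA.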
* hit, by the source's call; i = inactive; ? = inconclusive; . = no result shown; ! = a repeat was not active; [ ] = dose if it differs, or a comment. In the library only some 11% were active in any assay of this set; here they are far more common. Unless noted, calls come from the whole dose curve; as a rule, active = well fitted curve in the direction sought with a large enough effect; inconclusive = small, poorly fitted or top-dose-only effect, or another doubt; inactive = no such curve, though single readings can be large; an effect the other way counts as inactive or inconclusive. % is set by controls: 0 for no effect and ±100 for the full control effect; potency is the fitted concentration of half-maximal effect.

SMILES	NIH3T3 tox	Luciferase inh	HEK293 tox	hNpr1 antagonist
CNC(=O)c1cc(C2CC2)nc2c1c(C1CCN(C(=O)c3ccccc3Cl)CC1)nn2C	-19%	.	-13%	.
O=C(Nc1cccc(F)c1)N1CCC(OCCOc2cccnc2)CC1	-12%	i	?	0%
CNC(=O)c1cc(C)nc2onc(C3CCCN3C(=O)c3ccc(OC)cc3)c12 (centres undefined)	-17%	.	-17%	.
O=C1N[C@H](CC(=O)N2CCC(c3ccccc3)C2)C(=O)Nc2ccccc21 (some centres undefined)	i	i	10%	6%
COc1ccc(-c2cc3c(=O)n(CCNC(=O)Cc4ccsc4)ccn3n2)cc1	?	11µM*	?	-21%
Cc1csc(NC(=O)c2cnc3c(c2)N(C(=O)CCc2ccccc2)CCC3)n1	89µM*	i	?	-1%[70.6 µM]
CC1(C)[C@H](Cc2cc(CCO)on2)C[C@@H]1NCc1ccccn1	-13%[138 µM]	i	3%[172 µM]	0%[70.6 µM]
N#Cc1cccc(NC(=O)N[C@H]2CO[C@H]3[C@@H]2OC[C@@H]3Nc2nccc(C3CCCC3)n2)c1	?	i	?	?
COc1ccccc1-c1ccc(CN2CCC(N[S+](=O)([O-])c3c(C)noc3C)C2)cc1 (centres undefined)	?	.	45µM*	.
COc1ccc(-c2[nH]ncc2CN2CCn3nnc(CCC(=O)N4CCCC4)c3C2)cc1	-10%	i	-5%	0%
Cc1cn2nc(C(=O)N3CCC(NC(=O)c4cccc(C#N)c4)CC3)cc2c(=O)[nH]1	-11%	i	0%	16%
O=C(c1ccc2ncccc2c1)N1CCC2(CC1)Nc1ccccc1NC2=O	-30%	i	89µM*	-2%
COc1ccc(CN2CC3(CCN(S(=O)(=O)c4ccccc4Cl)CC3)C2=O)cc1	?	i	?	-20%
O=C(C1CCCN1C(=O)c1cccc(-c2ccccn2)c1)N1CCN(c2ncccn2)CC1 (centres undefined)	-25%	.	-9%	.
COc1ccc(-c2cc(C[C@@H]3CC[C@H](O)[C@@H](CNC(=O)C(C)(C)C)O3)no2)cc1	-26%[138 µM]	i	-28%[172 µM]	2%[70.6 µM]
Cc1ccc(-c2cc3c(=O)n(CCNC(=O)Cc4cccc(F)c4)ccn3n2)cc1C	?	3.5µM*	-18%	?
O=[S+]([O-])(NC1CCN(Cc2cccc(-c3ccc(F)c(F)c3)c2)CC1)c1cccs1	?	.	35µM*	.
COc1ccc(-c2cc3c(=O)n(CCNC(=O)c4ccoc4)ccn3n2)cc1	-20%	?	22µM*	-12%
O=[S+]([O-])(Nc1ccccc1)c1ccc2c(c1)OCCN(Cc1ccc(F)cc1)C2	50µM*	i	71µM*	?
O=C(NCc1ccccc1)c1cnc2n1CCN(CCCc1ccccc1)CC2	25µM*	i	?	-17%[70.6 µM]
COc1ccc(F)cc1-c1cccc(C(=O)NCCNC(=O)c2ccc(Cl)cc2)c1	?	.	45µM*	.
CC(=O)N1CCC(c2nnc3n2C(C(=O)NCc2ccccc2F)CC3)CC1 (centres undefined)	-21%	.	-12%	.
COc1ccc(-c2noc([C@@H]3Cc4nc[nH]c4CN3Cc3ccc(C)cc3)n2)cc1	?	63µM*	89µM*	-25%[70.6 µM]
O=C(c1cccs1)N1CCC(Cc2nc(-c3ccncc3)n[nH]2)CC1	-18%	i	-1%	1%
COCCN1C(=O)c2ccccc2C(C(=O)Nc2ccc3[nH]ccc3c2)C12CCCC2 (centres undefined)	-11%	i	-8%	-6%
SMILES	NIH3T3 tox	Luciferase inh	HEK293 tox	hNpr1 antagonist
COc1ccccc1OCc1cc(C(=O)N2CCC(NC(C)=O)CC2)n[nH]1	-1%	i	-12%	0%
Cc1ccccc1-c1ccnc(-c2nnc(C)n2Cc2ccccc2)c1	?	i	79µM*	-2%[70.6 µM]
O=C1NCCCN1C1CCN(Cc2cccc3ccccc23)CC1	-23%[138 µM]	i	?	-10%[70.6 µM]
O=C(NCc1ccc(F)cc1)c1cc(-c2ccc[nH]2)n[nH]1	-26%	i	-20%	?
COc1ccc(CNC(=O)c2cc3n(n2)CC(c2ccc(Cl)cc2)OC3)cc1OC (centres undefined)	?	i	?	?
COc1ccc(-c2nc(C(=O)N3CCOCC3)n3ccccc23)cc1	-21%[138 µM]	i	?	16%[70.6 µM]
CC1CCN(C(=O)c2ccc(-c3ccc(N4CCSCC4)nc3)cc2)CC1	?	?	20µM*	?
CCOc1ccccc1CN1CCC2(CCN(C(=O)Cc3ccc(F)cc3)CC2)Oc2ccccc21	?	i	35µM*	6%
CNC(=O)CN(C)[C@H]1C[C@@H]2CO[C@H](C(C)C)C[C@@H]2C1	?	.	-7%	.
CC1(C(=O)NCCc2ccccn2)CCc2cnc(NCc3ccccc3)nc21 (centres undefined)	40µM*	i	-30%[172 µM]	-2%[70.6 µM]
O=C(O)c1ccc(-c2ccc(C(F)(F)F)cc2)cc1	-18%[138 µM]	.	-4%[172 µM]	.
Cc1nc2c(c(-c3ccc(O)cc3)n1)CCN(C(=O)c1ccccc1)CC2	-22%	.	-16%	.
Cc1cccc(C2c3cc(OCc4nc(C(=O)NC(C)C)co4)ccc3CCN2C(=O)C2CC2)c1 (centres undefined)	14µM*	i	18µM*	-16%
O=C(Nc1ccc(OC(F)(F)F)cc1)N1CCOC[C@H](Oc2ccccc2)C1	32µM*	i	56µM*	?
COc1ccc(-c2ccc3onc(C)c3n2)cc1OC	40µM*	i	?	-2%[70.6 µM]
COc1ccc(CCNC(=O)CC(c2cccc(OC)c2OC)c2c[nH]c3ccccc23)cc1OC (centres undefined)	?	i	?	-21%
CC(C)C(=O)Nc1cc(-c2cccnc2)nn1-c1ccccc1	4%[138 µM]	.	i	.
CC(=O)N1CC2(CCN(Cc3cccc(C(N)=O)c3)CC2)Cc2ccccc21	-11%	.	-16%	.
CCN(Cc1cccnc1)C(=O)c1cc(-c2cnn(CC)c2)nc2cc(C)ccc12	6.3µM*	?	-19%	-4%
COc1cccc(CNC(=O)C2Cn3cccc3C(=O)N2Cc2ccccc2)c1OC (centres undefined)	-24%	i	-18%	-1%
O=C(NC1CCN(Cc2cccc(-c3ccc(F)cc3F)c2)CC1)c1cccc(Cl)c1	16µM*	.	22µM*!	.
Cc1ccc(NC(=O)Nc2ccccc2)c(=O)n1CC(=O)N1CCN(c2ccccc2)CC1	i	11µM*	?	-1%
Cc1noc2c(Nc3ccc(N4CCOCC4)cc3)cc(-c3cccs3)nc12	?	i	?	-18%[70.6 µM]
COc1ccc(-c2nn(-c3ccccc3)cc2CN2CCCC(C)(O)C2)c(F)c1 (centres undefined)	?	i	89µM*	0%
CCC(=O)N1CCCN(CC)C2(CCOCC2)C1	0%	i	0%	-1%
O=C(O)c1cnc(-c2cc(NCc3ccccn3)nc3[nH]ccc23)c(Cl)c1	-27%	40µM*	-31%	-1%
O=C(NCc1ccccc1F)c1ccc2c(c1)CN(Cc1cccc(F)c1)CCO2	?	i	?	-12%
